Hit rate of the full screen: of about 330,000 compounds, about 4,900 (1.5%) were called active. This is one part of a sample in which actives are shown more often than they occur. Values without a mark were called inactive.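 How the source made its calls: active means inhibition above the mean inhibition across the screen plus 3 SD (cut at about 25% in these data); inactive means the rest.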

The inhibition is the relative decrease from the control value, in per cent.

The assay deals with Platelet-activating factor acetylhydrolase (Homo sapiens) (UniProt Q13093). The assay can be described thus: inhibition of plasma PAF acetylhydrolase – biochemical, fluorescence polarization, human, primary screen (AID 463082).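 Further: inhibitors block binding of the rhodamine activity-based probe so polarization drops; 0% = enzyme with DMSO and 100% = wells lacking pPAFAH.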 The following applies: recombinant pPAFAH, FP-rhodamine probe fluorescence polarization; at 3.39 µM; active compounds read high. A general note: In fluorescence polarisation assays a small probe gives low polarisation when free and higher when bound to something large.
Platelet-activating factor acetylhydrolase (Homo sapiens), sequence (Q13093 whole entry, looked up): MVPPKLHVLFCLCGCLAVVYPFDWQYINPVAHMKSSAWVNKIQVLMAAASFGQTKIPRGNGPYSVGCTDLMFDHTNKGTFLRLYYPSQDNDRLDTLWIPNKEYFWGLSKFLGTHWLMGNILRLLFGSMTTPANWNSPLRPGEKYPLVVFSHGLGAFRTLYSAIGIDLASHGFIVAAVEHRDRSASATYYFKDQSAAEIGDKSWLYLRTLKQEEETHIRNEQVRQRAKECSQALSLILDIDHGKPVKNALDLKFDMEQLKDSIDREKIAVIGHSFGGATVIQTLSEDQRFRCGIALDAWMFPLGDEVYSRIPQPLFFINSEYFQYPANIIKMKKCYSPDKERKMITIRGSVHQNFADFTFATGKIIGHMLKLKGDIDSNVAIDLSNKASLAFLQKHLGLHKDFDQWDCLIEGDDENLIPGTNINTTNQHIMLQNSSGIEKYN
As for `COc1cccc2c(C)c(C(=O)O)[nH]c12`, the inhibition was 40% (active).

Turning to `N#Cc1c(N2CCCCC2)nc(N)c2c(N)nc(SCC(=O)O)cc12`, the inhibition is 27.8% (active).

Take `Cc1ccsc1C(=O)OCC(=O)NCCc1ccccc1`: the inhibition was 2.4%.

On to `CCN(CCCNC(=O)c1ccc2c(c1)NC(=O)CN2C)c1cccc(C)c1`, for which the inhibition is 28% (active).

As for `CCOC(=O)c1cc(C#N)c(N2CCCCC2)nc1-c1ccccc1`, the inhibition is 4.27%.

`Cc1ccc(-c2cc(C(=O)NCc3cn(C)nc3C)c3cc(Br)ccc3n2)cc1`: the inhibition was 2.72%.

Consider `N#CC1=C(N)Oc2c(sc3ccccc23)C1c1ccco1` (centres undefined), for which the inhibition was 26.5% (active).

With `O=C1c2ccccc2NC(c2ccc(-c3cccc(Cl)c3)o2)N1O` (centres undefined), the inhibition is 7.56%.

Turning to `CN(C)C(=O)c1nc2ccc(Cl)cn2c1CN1CCN(c2ncccn2)CC1`, the inhibition is -1.11%.

`COc1ccc2sc(-c3ccc(N(C)C)cc3)c(C#CCO)c2c1`: the inhibition is 17.2%.

For the compound `O=C(Nc1ccc(Br)cc1)c1cc(S(=O)(=O)Nc2ccccn2)ccc1Cl`, the inhibition is 4.67%.

`COc1ccccc1C(=O)N(Cc1ccc(C)o1)C1CCS(=O)(=O)C1` (centres undefined): the inhibition is 0.97%.

As for `CCOC(=O)CSc1nnc(CNC(=O)c2cccs2)n1-c1cc(OC)ccc1OC`, the inhibition is 4.54%.

Regarding `O=C(COc1coc(CN2CCN(c3ccccc3)CC2)cc1=O)N1CCc2ccccc21`, the inhibition was -5.69%.

For `COC(=O)c1cc(S(=O)(=O)Nc2ccc(C)c(F)c2)c[nH]1`, the inhibition was 37.4% (active).

As to `CC(C)n1c(=S)[nH]c2cc(C(F)(F)F)ccc21`, the inhibition was 3.35%.

On to `CC(C)NC(=O)C(=O)NCCN1CCN(S(=O)(=O)c2ccc(Cl)cc2)CC1`, for which the inhibition is 2.1%.

Consider `COc1ccccc1C(=O)NCC(=O)NCCSc1ccc(Br)cc1`, for which the inhibition was 28.6% (active).

For `O=C(CN1C(=O)NC2(CCOc3ccccc32)C1=O)Nc1cccc([N+](=O)[O-])c1` (centres undefined), the inhibition was 0.7%.

With `O=C(NCCN1CCOCC1)c1cccc(S(=O)(=O)Nc2ccc(F)cc2)c1`, the inhibition was 22.9%.

Turning to `O=C(NCCCO)/C(=C\C=C\c1ccccc1)NC(=O)c1ccccc1Cl`, the inhibition was 5.51%.

`Cc1ccc(N2NC(=O)/C(=C/C=C/c3ccco3)C2=O)cc1C`: the inhibition was 21.3%.

Take `COc1ccccc1-n1cn[nH]c1=S`: the inhibition is 6.13%.

Regarding `CCC(C)Cn1c(O)cc2nn(-c3nc4ccccc4s3)c(=O)c-2c1C` (centres undefined), the inhibition is 49.8% (active).

As for `O=[N+]([O-])c1cc(Cl)cc(/C=N/NC(=S)Nc2cc(S(=O)(=O)N3CCOCC3)ccc2Cl)c1O`, the inhibition is 36.5% (active).

In the case of `C=CCn1c(Oc2ccc(C(=O)OC)cc2)nc2c1c(=O)n(C)c(=O)n2C`, the inhibition is -2.33%.

`COc1ccc(N(CC(=O)Nc2cc(OC)cc(OC)c2)S(=O)(=O)c2c(C)n[nH]c2C)cc1`: the inhibition was 1.91%.

Regarding `O=C(COC(=O)c1ccccc1Br)Nc1nnc(-c2ccccc2)o1`, the inhibition is 4.87%.

Turning to `COC(=O)c1ccc(COc2ccc(/C=C/C(=O)c3ccc(OC)c(CSCC(=O)O)c3)cc2OC)cc1`, the inhibition was 28.7% (active).

For `COc1ccc(COC(=O)NC(C(=O)O)c2ccccc2)cc1` (centres undefined), the inhibition is -0.13%.

`O=S(=O)(c1ccc(Cl)cc1)c1nc(-c2ccco2)oc1N1CCCCC1`: the inhibition is -3.3%.

Regarding `Cc1cc(/C=C(/C#N)C(=O)Nc2ccc(Cl)cc2)c(C)n1-c1cccnc1`, the inhibition is 0.95%.

`CC1=C(/C=C/C(C)=C/C=C/C(C)=C/C=C/C=C(C)/C=C/C=C(C)/C=C/C2=C(C)CCCC2(C)C)C(C)(C)CCC1`: the inhibition was 18.3%.

Take `CC(C)(C)NC(=O)NC(=O)COC(=O)C1(C)CC1(Cl)Cl` (centres undefined): the inhibition is 4.74%.

Take `CN(CC(=O)NC1CCCC1)S(=O)(=O)c1cnc[nH]1`: the inhibition was 5.78%.

For `COc1ccc(OC)c(NC(=O)C2CCCN2S(=O)(=O)c2cccc3nsnc23)c1` (centres undefined), the inhibition is 1.9%.

Consider `O=C(N/N=C/c1cccnc1)c1ccc(NC(=O)c2ccc(F)cc2)cc1`, for which the inhibition is -2.91%.

Consider `Cc1ccc(-c2noc(CSc3nnc(-c4ccncc4)n3-c3ccc(F)cc3)n2)cc1`, for which the inhibition is 61.4% (active).

`Cc1ccc(C(=O)NCC(=O)OCC(=O)NC2CCCCCCC2)cc1`: the inhibition is 9.66%.

Take `O=C(NCCN1CCOC1=O)C1CCC(=O)N(CCc2ccc(Cl)cc2)C1` (centres undefined): the inhibition is 6.31%.

`CC(=O)N1CCN(c2ccc(NCc3ccc(C(C)C)cc3)cc2)CC1`: the inhibition is 30.8% (active).

Take `O=S(=O)(c1ccc(NC(=S)NN=C(C2CC2)C2CC2)cc1)N1CCOCC1`: the inhibition is 15%.

As to `N#CCc1c(C#N)c(N)nc(N2CCCC2)c1C#N`, the inhibition was -3.2%.

With `Cc1nn(C(C)CC(=O)O)c(C)c1C` (centres undefined), the inhibition is 1.08%.

As for `Cc1cc(=O)n2nc(N3CCCC(C(=O)NCc4cccc(Cl)c4)C3)sc2n1` (centres undefined), the inhibition was 1.7%.

`Cc1nn(CC(=O)N/N=C/c2ccc(F)cc2)c(C)c1[N+](=O)[O-]`: the inhibition is -6.43%.

With `CC(C)N(C(=O)[C@H]1C[C@H](CC(=O)NCCC2=CCCCC2)C(=O)N2CCc3c([nH]c4cc(CCC(=O)N(C)C)ccc34)[C@]12C)C(C)C`, the inhibition is 16.4%.

For `CCc1cccc(C)c1NC(=O)COC(=O)CNC(=O)c1cccs1`, the inhibition was -1.56%.

Take `CC(C)c1ccc(NC(=S)NNc2ccc(Cl)c(C(=O)O)c2)cc1`: the inhibition was 38.3% (active).

Consider `COc1ccc2nc(SCc3ccccc3)nc(C)c2c1`, for which the inhibition was 3.07%.

As for `CC(C)C(C)(C#N)NC(=O)CSc1nc2scc(-c3ccccc3)c2c(=O)[nH]1` (centres undefined), the inhibition is 11.1%.

`Cc1ccc(C2(C(F)(F)F)N=C3Sc4cc(C)cc(C)c4N3C(=O)N2)cc1` (centres undefined): the inhibition is 2.43%.

With `CCOC(=O)C1=C(C)OC(N)=C(C#N)C1c1cncc(-c2ccc(F)cc2)c1` (centres undefined), the inhibition is 2.24%.

As to `CC(=O)c1ccc(NC(=O)CCc2nnc3ccc(NCc4ccco4)nn23)cc1`, the inhibition is -0.96%.

For `CC(=O)Nc1ccc(S(=O)(=O)N2CCN(C(=O)c3ccccc3F)CC2)cc1`, the inhibition is -5.31%.

Take `CCc1ccc(-c2nn(-c3ccccc3)cc2CSC(=N)N)cc1`: the inhibition is 3.9%.

Consider `CCN(C(=O)COC(=O)c1cc(NS(=O)(=O)c2ccc(Cl)c([N+](=O)[O-])c2)ccc1O)C1CCCCC1`, for which the inhibition is -1.02%.

Take `CN(C)S(=O)(=O)c1cccc(-c2nn(-c3ccccc3)cc2/C=C2\SC(=S)N(CC(=O)O)C2=O)c1`: the inhibition is 38.2% (active).

Turning to `CCCc1cc(=O)[nH]c(SCC(=O)N2C(C)CCCC2C)n1` (centres undefined), the inhibition is 8.03%.

Take `COc1ccc(-c2csc(Cc3nc(O)cs3)n2)cc1`: the inhibition is 13%.

For the compound `CN(CC(=O)NC1CCCCC1)S(=O)(=O)c1cccc2cccnc12`, the inhibition is 14.6%.

In the case of `COCCNC(=O)c1snc2ccc(Cl)cc12`, the inhibition is -0.4%.

As for `CCCc1cc(=O)[nH]c(SCC(=O)c2cc(C)n(CCC)c2C)n1`, the inhibition is 25.1% (active).

Consider `COc1ccc(OCC(=O)OCCN(C)C)cc1`, for which the inhibition was 0.82%.

Regarding `O=C(Cc1cccs1)N1CCCC(c2nc(-c3ccc(S(=O)(=O)N4CCCC4)cc3)no2)C1` (centres undefined), the inhibition was 3.46%.

`Cc1ccn2c(=O)nc(SCC(=O)NCc3ccc4c(c3)OCO4)nc2c1`: the inhibition is 10.4%.

As to `CC(Oc1ccccc1)C(=O)Nc1oc(-c2ccco2)c(-c2ccco2)c1C#N` (centres undefined), the inhibition was 28.7% (active).

Consider `O=C(CSC1=Nc2ccccc2C2=NC(CC(=O)NCc3ccco3)C(=O)N12)NCc1ccco1` (centres undefined), for which the inhibition was 5.99%.

Regarding `CCCN1CC=C2C(C#N)=C(N)C(C#N)(C#N)C(c3cc(OC)ccc3OC)C2C1` (centres undefined), the inhibition is 0.59%.

As to `CSc1ccc(C(=O)C2CCCN(C(=O)c3ccc(C)nc3)C2)cc1` (centres undefined), the inhibition is 5.05%.

With `CCc1cccc(C)c1NC(=O)CSc1nnc(-c2ccco2)n1N`, the inhibition is -2.12%.

For `CSC1=NC2(C)CCCCC2C12C=CC(=O)C=C2` (centres undefined), the inhibition was 5.48%.

As for `COc1ccc(C(CNC(=O)c2cccc(S(=O)(=O)Nc3ccccc3Cl)c2)N2CCOCC2)cc1` (centres undefined), the inhibition was -3.75%.

In the case of `CCOCCCNC(=O)C(=O)NCCCOCC`, the inhibition is 7.96%.

For `CCN(c1ccccc1)S(=O)(=O)c1cccc(C(=O)NCc2ccccc2CN2CCOCC2)c1`, the inhibition was 3.38%.

Consider `CC(=O)N1CCN(C(=O)c2cccc(S(=O)(=O)Nc3ccc(C)cc3)c2)CC1`, for which the inhibition was 19.9%.

For the compound `O=C(N/N=C/c1cc2c(cc1Br)OCO2)C1COc2ccccc2O1` (centres undefined), the inhibition was 8.36%.

Regarding `CCN(CC)C(=O)[C@H]1C[C@H](CC(=O)NCC23CC4CC(CC(C4)C2)C3)C(=O)N2CCc3c([nH]c4cc(CCC(=O)N(C)C)ccc34)[C@]12C`, the inhibition is 27.5% (active).

In the case of `C#CCOCCOCCOCCNc1nc(N2CCN(C(=O)C(Cc3ccc(O)cc3)n3cc(C(N)CC(C)C)nn3)CC2)nc(N2CCN(C(=O)C(Cc3ccc(O)cc3)n3cc(C(N)C(C)CC)nn3)CC2)n1` (centres undefined), the inhibition was 0.55%.

For `CCN1/C(=C\c2ccc3ccccc3[n+]2CC)Sc2cc(C)ccc21`, the inhibition is 36.3% (active).

As to `Cc1ccc(-c2nn(-c3ccccc3)cc2/C=C/C(=O)Nc2cccc(S(N)(=O)=O)c2)cc1`, the inhibition is -54.5%.

`O=C(CN1C(=O)c2ccc([N+](=O)[O-])cc2C1=O)Nc1nnc(C2CC2)s1`: the inhibition was 0.34%.

Turning to `COC(=O)N/N=C/c1cn(CCCOc2ccc(C)cc2)c2ccccc12`, the inhibition is 19.2%.

`CCc1ccc(N2CC(O)=C(c3nc4ccccc4c(=O)[nH]3)C2=N)cc1`: the inhibition was -1.78%.

In the case of `CCCCOc1ccc(C(=O)NCC(=O)OCC(=O)N2CCN(S(=O)(=O)c3ccc(C)cc3C)CC2)cc1`, the inhibition is 28% (active).

As for `O=C(NOCc1ccccc1)c1cccc([N+](=O)[O-])c1`, the inhibition is 7.75%.

For the compound `O=C(c1n[nH]c2c1CCC2)N1CCCC(Nc2cccc(F)c2)C1` (centres undefined), the inhibition was -0.4%.

On to `CC(=O)N(C)c1ccc(NC(=O)C(F)(F)F)cc1`, for which the inhibition was -4.77%.

With `Oc1c(Br)cc(/C=N/NC(=S)NCC2CCCO2)cc1Br` (centres undefined), the inhibition is 35.5% (active).

(Values after PubChem BioAssay AID463082 (The Scripps Research Institute Molecular Screening Center, 2010).)
